About 83,000 compounds went through this panel and 20% of them were active in at least one assay; those are over-represented in the sample as a whole.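 Cell lines were cultured in 96-well plates, exposed to a single compound concentration, and assessed for percent growth 48 hours later.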 Values without a mark were called inactive. The source made the active and inactive calls. How the source made its calls: active means growth percent below 10; inactive means the rest.

Experiment in all cases: NCI-60 one-dose screen, 48 h (100 = growth as untreated, 0 = no growth, -100 = all killed)
Holding throughout (conditions): 10 µM unless noted

Experiment [1] concerns NCI-H23 lung.
The test system of experiment [2] is NCI-H226 lung.
Experiment [3] relates to NCI-H322M lung.
For experiment [4], the system named is HOP-62 NSCLC.
Experiment [5] relates to NCI-H460 lung.
Experiment [6] has as its system HOP-92 NSCLC.
In experiment [7] the test system is NCI-H522 lung.
Experiment [8] relates to A549/ATCC NSCLC.
The subject of experiment [9] is 786-0 renal.
Experiment [10] has as its system COLO 205 colon.
The subject of experiment [11] is DU-145 prostate.
The test system of experiment [12] is K-562 leukemia.
For experiment [13], the system named is MALME-3M melanoma.
For experiment [14], the system named is MDA-MB-231 breast.
Experiment [15] deals with RXF 393 renal.
Experiment [16] has as its system SF-268 CNS.
In experiment [17] the test system is SF-295 CNS.
In experiment [18] the test system is SF-539 CNS.
In experiment [19] the test system is UACC-257 melanoma.
Experiment [20] relates to M14 melanoma.

As for `Cc1cccc(C)c1N1C(c2ccccc2)=NNC12C=CC(=O)c1c(O)cccc12` (stereo not given), the growth was 30.6% in experiment [1]; 94.6% in experiment [2]; 99.3% in experiment [3]; 39.4% in experiment [4]; 98.2% in experiment [5]; 115% in [6]. For the same compound, the growth in [7] is 54.6%; in [8], 62.4%; in [9], 105%; in experiment [10] it was 97.7%; in experiment [11] it was 93.7%; in experiment [12], 46.5%. In addition, the growth in [13] was 62.7%; in experiment [14], 91.9%; in experiment [15], 105%; in [16], 84.3%; in experiment [17], 61.3%; in [18], 67.1%. For the same compound, the growth in [19] was 58.5%; in [20], 54.2%.
Take `Cc1cc(Oc2ccccc2)ccc1Nc1ncnc2ccc(-c3cnc(Cl)c(NS(C)(=O)=O)c3)cc12`: the growth in experiment [1] is 28.5%; in experiment [2] it was 36.9%; in experiment [3] it was 0.949% (active); in [4], 28.2%; in [5], 18%; in experiment [6] it was -14% (active). For the same compound, the growth was 32.1% in experiment [7]; 11% in experiment [8]; 16.8% in experiment [9]; 12.1% in experiment [10]; 32.1% in [11]; 54.3% in [12]. The growth in [13] was 0.126% (active); in [14], 17.4%; in experiment [15], -31.6% (active); in experiment [16], 35.4%; in experiment [17], 5.34% (active); in experiment [18] it was -15.3% (active). Further, the growth was 6.42% (active) in [19] and 19.5% in experiment [20].
As to `CC(C)(C)c1nc(-c2cccc(NS(=O)(=O)c3c(F)cccc3F)c2F)c(-c2ccnc(N)n2)s1`, the growth in experiment [1] is 63.6%; in experiment [2], 84.5%; in experiment [3] it was 90.3%; in experiment [4] it was 77.1%; in experiment [5], 74.4%; in experiment [6] it was 92.9%. Moreover, the growth was 57.5% in experiment [7]; 53.6% in [8]; 91.9% in experiment [9]; -5.08% (active) in experiment [10]; 105% in [11]; 50.8% in experiment [12]. In addition, the growth is 21.8% in [13]; 47.1% in experiment [14]; 90% in experiment [15]; 105% in experiment [16]; 112% in [17]; 114% in experiment [18]. In addition, the results for the growth in [19] and in experiment [20] were 25.2% and 32%, respectively.
As to `CS(=O)(=O)N1CCN(Cc2cc3nc(-c4cccc5[nH]ncc45)nc(N4CCOCC4)c3s2)CC1`, the growth is 37.7% in experiment [1]; 39.3% in [2]; -6.73% (active) in experiment [3]; 30.9% in [4]; 23.2% in experiment [5]; -17.1% (active) in [6]. The growth in experiment [7] was 20.8%; in experiment [8], 8.23% (active); in [9], -7.35% (active); in experiment [10], 1.08% (active); in [11], 18.8%; in experiment [12] it was 64%. Also, the growth in experiment [13] was 1.98% (active); in experiment [14], 51.5%; in experiment [15], -23.3% (active); in experiment [16], 30.3%; in experiment [17], 3.4% (active); in experiment [18], -2.44% (active). In addition, the growth in experiment [19] is 14.7%; in experiment [20], 40%.
As for `C#Cc1cccc(Nc2ncnc3cc4c(cc23)OCCOCCOCCO4)c1`, the growth was 80.5% in [1]; 71.3% in experiment [2]; 1.86% (active) in [3]; 56.1% in experiment [4]; 76.6% in experiment [5]; 49.4% in [6]. Moreover, the growth in experiment [7] was 0.957% (active); in experiment [8] it was 42.7%; in experiment [9], 51.7%; in experiment [10] it was 86.8%; in [11] it was 47.8%; in experiment [12], 36.2%. For the same compound, the growth was 84.8% in experiment [13]; 67.4% in [14]; 40.7% in [15]; 51.6% in experiment [16]; 39.6% in experiment [17]; 80.5% in experiment [18]. Moreover, the figures for the growth in experiment [19] and in [20] were 38.9% and 49.2%, respectively.
Turning to `COc1ccc(S(=O)(=O)N(C(C)=O)c2ccccc2/C=C/c2cc[n+]([O-])cc2)cc1`, the growth is 32.7% in experiment [1]; 80.6% in experiment [2]; 39.2% in experiment [3]; 10.5% in experiment [4]; 3.49% (active) in experiment [5]; 56.6% in experiment [6]. The growth is -26.4% (active) in experiment [7]; 17.5% in experiment [8]; 26.7% in experiment [9]; -36.6% (active) in experiment [10]; 16% in experiment [11]; 7.61% (active) in experiment [12]. Also, the growth in experiment [13] is 47%; in experiment [14], 45.6%; in experiment [15], -5.21% (active); in [16] it was 34.6%; in experiment [17], 13.7%; in [18], -30.4% (active). Further, the growth in experiment [19] is 65.5%; in [20], -14.3% (active).
For `C#Cc1cccc(Nc2ncnc3cc(OCCOC)c(OCCOC)cc23)c1`, the growth is 74.9% in [1]; 75.4% in experiment [2]; 0.463% (active) in [3]; 63% in experiment [4]; 55.8% in experiment [5]; 72.8% in experiment [6]. The growth is -6.57% (active) in experiment [7]; 41.5% in experiment [8]; 57.5% in experiment [9]; 60.8% in [10]; 35.8% in experiment [11]; 51.3% in [12]. Moreover, the growth in [13] is 67.6%; in [14], 67%; in [15], 46.1%; in [16] it was 62.9%; in experiment [17], 84.9%; in [18], 81.1%. Also, the growth is 85.7% in experiment [19] and 48.5% in [20].

The record behind these values is PubChem BioAssay (NCI).
